Measured values reported in PubChem BioAssay (NCI).
Compounds without any hit were thinned out: in the full panel of roughly 83,000, 20% have a hit.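 Each cell line was grown in a 96-well plate and treated with one concentration of compound for 48 hours. Values below 10 were considered active.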 Calls of active or inactive are those of the source.

Key:
Experiment in all cases: NCI-60 one-dose screen, 48 h (100 = growth as untreated, 0 = no growth, -100 = all killed)
Details in all cases: 10 µM unless noted
[1] = test system: T-47D breast
[2] = test system: BT-549 breast
[3] = test system: MDA-MB-435 melanoma
[4] = test system: SW-620 colon
[5] = test system: MCF7 breast
[6] = test system: HCT-116 colon
[7] = test system: HCC-2998 colon
[8] = test system: KM12 colon

Measured: growth

COc1cc(-c2nc3cc(Cl)c(Cl)cc3[nH]2)ccc1OCC(=O)N=Nc1c(O)[nH]c2ccc(Cl)cc12
inactive: [2] 12%
active: [1] -4.31% | [3] -57.7% | [4] -14.2% | [5] 1.63% | [6] -16.2% | [7] -39.2% | [8] 9.24%

N#Cc1cccc(C2C3=C(COC3=O)N(CCO)c3cc4c(cc32)CCC4)c1 (stereo not given)
inactive: [1] 68.9% | [2] 33.5% | [4] 21.2% | [5] 23.2% | [7] 12.7% | [8] 11%
active: [3] -32.7% | [6] 8.71%

C#CCOc1cccc(-c2ncnc3cc(NC(=O)C=C)ccc23)c1
inactive: [1] 37.6% | [2] 43.5% | [3] 30% | [4] 21.4% | [5] 13.5% | [6] 27.2% | [7] 91.5% | [8] 31.1%

O=C(O)c1ccc(-c2ccc(/C=N/Nc3nc(Nc4ccccc4)nc(N4CCCCC4)n3)o2)cc1
active: [2] -4.12%
inactive: [1] 63.7% | [3] 83.2% | [4] 86.6% | [5] 80.1% | [6] 57.8% | [7] 74.7% | [8] 61.7%

COc1ccc(NC(=O)Nc2ccc(OCCCCCC(=O)NO)cc2)cc1
inactive: [1] 107% | [2] 99.5% | [3] 94% | [4] 99.7% | [5] 98.3% | [6] 92.3% | [7] 110% | [8] 103%

O=C(Nc1ccc(Br)cc1)C1=NCCCCN1
inactive: [1] 71.3% | [2] 87.5% | [3] 75.3% | [4] 67.3% | [5] 81% | [6] 80.2% | [7] 106% | [8] 75.6%

O=C(CI)NC(=O)NC(=O)NCc1ccccc1
inactive: [1] 18.8% | [2] 37.2% | [3] 21% | [4] 25.2% | [5] 12% | [6] 13.3% | [7] 95.3% | [8] 88.6%

O=C(Cc1ccccc1)Nc1cccc(N=Cc2ccccc2O)c1
inactive: [1] 91.8% | [2] 115% | [3] 97.8% | [4] 109% | [5] 94.4% | [6] 108% | [7] 106% | [8] 98.1%

COc1cccc(Nc2ncnc3cc(NC(=O)CCl)ccc23)c1
inactive: [7] 23%
active: [1] -32.6% | [2] -28.7% | [3] -82% | [4] -73.6% | [5] -8.63% | [6] -53.8% | [8] -68.5%

CCOC(=O)c1[nH]c2c(c1C)-c1[nH]c(=O)c(S(=O)(=O)c3ccccc3)cc1SC2
active: [1] 1.66% [100 µM]
inactive: [2] 32.7% [100 µM] | [3] 24.2% [100 µM] | [4] 49.1% [100 µM] | [5] 28.2% [100 µM] | [6] 24.9% [100 µM] | [7] 75.1% [100 µM] | [8] 28.1% [100 µM]

C=C(C)[C@@H]1CC[C@]2(C(=O)N3CCN(C)CC3)CC[C@]3(C)[C@H](CC[C@@H]4[C@@]5(C)CC[C@H](OC(=O)c6ccccc6C(=O)O)C(C)(C)[C@@H]5CC[C@]43C)[C@@H]12
inactive: [1] 102% | [2] 111% | [3] 99.3% | [4] 101% | [5] 96.4% | [6] 90.8% | [7] 106% | [8] 106%

C=CC(=O)Nc1ccc(Oc2nccc(Nc3nnc(-c4ccc(C)cc4)s3)n2)cc1
inactive: [1] 89.2% | [2] 73.4% | [4] 49.5% | [5] 80.6% | [6] 94.9% | [7] 110% | [8] 84%
active: [3] 0.25%

C=C1CC[C@@H]2C(C)(C)[C@@H](O)CC[C@@]2(C)[C@@H]1COc1ccc2ccc(=O)oc2c1
inactive: [2] 72.7% | [3] 81.5% | [4] 99.4% | [5] 50.2% | [6] 76.6% | [7] 92.3% | [8] 70%
active: [1] -12.4%

COC(=O)C(Cc1ccccc1)NC(=O)c1ccc(NC(=O)c2[nH]c(C)c(Cl)c2Cl)c(OC(C)C)c1 (stereo not given)
inactive: [1] 36.5% | [2] 82.1% | [3] 100% | [4] 42.4% | [5] 32.8% | [7] 80.1% | [8] 39.8%
active: [6] 0.768%

COc1ccc(Cn2cc3c(c2-c2ccccc2)CCc2cnoc2-3)cc1
inactive: [1] 64.7% | [2] 45.3% | [4] 18.3% | [5] 14.6% | [7] 12.5%
active: [3] 3.43% | [6] 0.167% | [8] 0.62%
